Measurements reported in PubChem BioAssay (NCATS).
Results filed as inconclusive are left out. Activity calls are given as the source filed them. Calls come from the whole dose curve; as a rule, active = well fitted curve in the direction sought with a large enough effect; inconclusive = small, poorly fitted or top-dose-only effect, or another doubt; inactive = no such curve, though single readings can be large; an effect the other way counts as inactive or inconclusive.

Assays:
[1] = qHTS of pediatric cancer cell lines to identify multiple opportunities for drug repurposing: Primary screen for NB1643 cells (AID 1347099); note: nearly all actives have a fitted effect of over 50% in size; note: potency is the fitted concentration of half-maximal effect
In short: (§1)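 Plated cells (500-1,000 per well, growth media) were allowed to settle for 5 hours, treated with compound dilutions for 48 hours, then lysed with CellTiter-Glo for 15 min at room temperature before luminescence reading.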

[2] = qHTS of pediatric cancer cell lines to identify multiple opportunities for drug repurposing: Primary screen for BT-12 cells (AID 1347101); note: nearly all actives have a fitted effect of over 25% in size; note: potency is the fitted concentration of half-maximal effect
In short: (§2)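 Cells (500-1,000/well) rested 5 h, then received compounds for 48 h; metabolically active cells were measured by CellTiter-Glo luminescence. Final concentrations spanned up to 46 µM (MIPE, 11-point) or 0.59 nM-46 µM (NPC, 8-point) in primary screens, 11-point in follow-ups.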

[3] = qHTS of pediatric cancer cell lines to identify multiple opportunities for drug repurposing: Primary screen for Rh18 cells (AID 1347102); note: nearly all actives have a fitted effect of over 65% in size
In short: (§3)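 Cells (500-1,000/well) in growth media were settled 5 h at 37 degrees C, then given compounds for 48 h. Viability was read as CellTiter-Glo luminescence. Primary runs used MIPE at 11 points (0.78 nM-46 µM) and NPC at 8 points (0.59 nM-46 µM); follow-ups used 11 points.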

[4] = qHTS of pediatric cancer cell lines to identify multiple opportunities for drug repurposing: Primary screen for OHS-50 cells (AID 1347103); note: nearly all actives have a fitted effect of over 40% in size; note: potency is the fitted concentration of half-maximal effect
In short: as §2

[5] = qHTS of pediatric cancer cell lines to identify multiple opportunities for drug repurposing: Primary screen for RD cells (AID 1347104); note: nearly all actives have a fitted effect of over 55% in size; note: potency is the fitted concentration of half-maximal effect
In short: as §1

[6] = qHTS of pediatric cancer cell lines to identify multiple opportunities for drug repurposing: Primary screen for control Hh wild type fibroblast cells (AID 1347106);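 note: series mostly up to about 46 µM; a drop in luminescence marks cytotoxicity and a rise apparent proliferation; nearly all actives have a fitted effect of over 55% in size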
In short: as §3

[7] = qHTS of pediatric cancer cell lines to identify multiple opportunities for drug repurposing: Primary screen for Rh30 cells (AID 1347107); note: nearly all actives have a fitted effect of over 75% in size; note: potency is the fitted concentration of half-maximal effect
In short: as §3

[8] = qHTS of pediatric cancer cell lines to identify multiple opportunities for drug repurposing: Primary screen for Rh41 cells (AID 1347108); note: nearly all actives have a fitted effect of over 70% in size; note: potency is the fitted concentration of half-maximal effect
In short: as §1

[9] = qHTS of pediatric cancer cell lines to identify multiple opportunities for drug repurposing: Confirmatory screen for NB1643 cells (AID 1347109); note: nearly all actives have a fitted effect of over 45% in size; note: potency is the fitted concentration of half-maximal effect
In short: as §3

[10] = qHTS of pediatric cancer cell lines to identify multiple opportunities for drug repurposing: Confirmatory screen for SK-N-MC cells (AID 1347111);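 note: cells exposed to compound for 48 h before the readout; nearly all actives have a fitted effect of over 70% in size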; note: potency is the fitted concentration of half-maximal effect
In short: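 Metabolically active cells were quantified by ATP-dependent luminescence (CellTiter-Glo, 15 min at room temperature) following 48 h treatment. Cells had been plated at 500-1,000 per well and settled for 5 h beforehand.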

[11] = qHTS of pediatric cancer cell lines to identify multiple opportunities for drug repurposing: Confirmatory screen for BT-12 cells (AID 1347112); note: nearly all actives have a fitted effect of over 55% in size
In short: as §3

[12] = qHTS of pediatric cancer cell lines to identify multiple opportunities for drug repurposing: Confirmatory screen for LAN-5 cells (AID 1347113); note: nearly all actives have a fitted effect of over 65% in size; note: potency is the fitted concentration of half-maximal effect
In short: as §3

[13] = qHTS of pediatric cancer cell lines to identify multiple opportunities for drug repurposing: Confirmatory screen for SJ-GBM2 cells (AID 1347116); note: nearly all actives have a fitted effect of over 60% in size; note: potency is the fitted concentration of half-maximal effect
In short: (§4)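 Viability measured as metabolically active cells via CellTiter-Glo luminescence following 48 hours of compound exposure, 11-point dilutions in confirmatory testing. 500-1,000 cells/well plated 5 hours before dosing; controls were DMSO and 2.3 µM bortezomib.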

[14] = qHTS of pediatric cancer cell lines to identify multiple opportunities for drug repurposing: Confirmatory screen for BT-37 cells (AID 1347117); note: nearly all actives have a fitted effect of over 55% in size; note: potency is the fitted concentration of half-maximal effect
In short: as §3

[15] = qHTS of pediatric cancer cell lines to identify multiple opportunities for drug repurposing: Primary screen for LAN-5 cells (AID 1347100); note: potency is the fitted concentration of half-maximal effect
In short: as §3

[16] = qHTS of pediatric cancer cell lines to identify multiple opportunities for drug repurposing: Primary screen for MG 63 (6-TG R) cells (AID 1347105); note: nearly all actives have a fitted effect of over 50% in size; note: potency is the fitted concentration of half-maximal effect
In short: as §1

[17] = qHTS of pediatric cancer cell lines to identify multiple opportunities for drug repurposing: Confirmatory screen for DAOY cells (AID 1347114); note: nearly all actives have a fitted effect of over 65% in size; note: potency is the fitted concentration of half-maximal effect
In short: as §4

[18] = qHTS of pediatric cancer cell lines to identify multiple opportunities for drug repurposing: Confirmatory screen for NB-EBc1 cells (AID 1347115);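 note: cells exposed to compound for 48 h before the viability read; nearly all actives have a fitted effect of over 45% in size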; note: potency is the fitted concentration of half-maximal effect
In short: as §3

[19] = qHTS of pediatric cancer cell lines to identify multiple opportunities for drug repurposing: Confirmatory screen for A673 cells (AID 1347110);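 note: cells exposed to compound for 48 h before the viability read; nearly all actives have a fitted effect of over 65% in size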; note: potency is the fitted concentration of half-maximal effect
In short: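 qHTS titration format: primary MIPE 0.78 nM-46 µM (11 pts), NPC 0.59 nM-46 µM; confirmation 11 pts. 48 h, CTG luminescence.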

[20] = qHTS of pediatric cancer cell lines to identify multiple opportunities for drug repurposing: Confirmatory screen for TC32 cells (AID 1347118); note: potency is the fitted concentration of half-maximal effect
In short: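 qHTS, TC32, 48 h drug treatment, CellTiter-Glo luminescence as a proxy for metabolically active cells; primary top concentration 46 µM (MIPE 11-pt, NPC 8-pt); confirmatory 11-pt.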

Measured: Potency

CCC(=O)OCC(=O)[C@@]1(OC(=O)CC)[C@@H](C)C[C@@H]2[C@H]3CCC4=CC(=O)C=C[C@]4(C)[C@@]3(F)[C@@H](O)C[C@@]21C
active: [1] 2.35 µM | [2] 6.11 µM | [4] 10.9 µM | [5] 6.62 µM | [8] 0.148 µM
not listed: [15] | [16] | [17] | [18] | [19] | [20]
inactive: all other assays above

CC(=O)Nc1cccc(-n2c(=O)n(C3CC3)c(=O)c3c(Nc4ccc(I)cc4F)n(C)c(=O)c(C)c32)c1
inactive: [16] | [6] | [8]
active: [1] 18.7 µM | [15] 18.7 µM | [5] 0.0372 µM

OC(c1cc(C(F)(F)F)nc2c(C(F)(F)F)cccc12)C1CCCCN1 (stereo unspecified)
inactive: [1] | [16] | [6] | [7] | [8]
active: [15] 33.2 µM

Cc1c(-c2cccc3c(CCCOc4cccc5ccccc45)c(C(=O)O)n(Cc4cccnc4)c23)c(COc2ccc(N3CCN([S+](=O)([O-])N(C)C)CC3)cc2)nn1C
active: [1] 23.5 µM | [15] 20.9 µM | [5] 33.2 µM | [16] 23.5 µM
inactive: [6]

O=C(O)Cc1cccc(OCCCN(Cc2cccc(C(F)(F)F)c2Cl)CC(c2ccccc2)c2ccccc2)c1
inactive: [1] | [6]
active: [2] 24.3 µM | [4] 27.3 µM | [5] 33.2 µM | [16] 23.5 µM | [7] 23.5 µM | [8] 23.5 µM

CN1CCN(c2ncc(-c3cc(Cl)cc(Cl)c3Cl)c(N)n2)CC1
inactive: [3] | [16] | [6] | [7] | [8] | [17] | [18]
active: [1] 16.6 µM | [2] 4.32 µM | [4] 3.85 µM | [14] 26.1 µM

CCN1CCN(c2ccc(Nc3cc(N(C)C(=O)Nc4c(Cl)c(OC)cc(OC)c4Cl)ncn3)cc2)CC1
inactive: [1] | [2] | [16] | [6] | [8]

C[C@H](CCC(=O)O)[C@H]1CC[C@H]2[C@H]3[C@@H](CC[C@]12C)[C@@]1(C)CC[C@@H](O)C[C@H]1C[C@@H]3O
inactive: [1] | [2] | [3] | [4] | [6] | [7]

COc1cc([C@@H]2c3cc4c(cc3[C@@H](O[C@@H]3O[C@@H]5CO[C@@H](C)O[C@@H]5[C@H](O)[C@@H]3O)[C@H]3COC(=O)[C@H]23)OCO4)cc(OC)c1O
active: [1] 0.662 µM | [15] 0.235 µM | [4] 2.73 µM | [9] 1.47 µM | [19] 4.65 µM | [10] 1.04 µM | [12] 1.47 µM | [18] 1.47 µM | [13] 9.27 µM | [14] 0.737 µM | [20] 0.657 µM
inactive: [6] | [7]

CC(=O)O[C@]1(C(C)=O)CC[C@H]2[C@@H]3C=C(Cl)C4=CC(=O)[C@@H]5C[C@H]5[C@]4(C)[C@@H]3CC[C@@]21C
active: [1] 14.8 µM | [2] 3.43 µM | [4] 3.43 µM | [5] 18.7 µM
inactive: [3]

Cn1cnc(-c2cc3nccc(Oc4ccc(NC(=S)NC(=O)Cc5ccccc5)cc4F)c3s2)c1
inactive: [6]
active: [1] 16.6 µM | [15] 16.6 µM | [4] 34.3 µM

C[C@@H]1[C@H](O)[C@@H](C)C=CC=CC=CC=CC=CC=CC=C[C@H](O[C@@H]2O[C@H](C)[C@H](O)[C@H](N)[C@@H]2O)C[C@@H]2O[C@](O)(C[C@@H](O)C[C@@H](O)[C@H](O)CC[C@@H](O)C[C@@H](O)CC(=O)O[C@H]1C)C[C@H](O)[C@@H]2C(=O)O
active: [1] 0.166 µM | [5] 0.743 µM | [7] 0.418 µM | [10] 10.4 µM | [20] 11.7 µM
not listed: [8] | [13] | [15]
inactive: all other assays above

CN1CCC(COc2cnc(-c3cccc(Cn4nc(-c5cccc(C#N)c5)ccc4=O)c3)nc2)CC1
active: [5] 4.69 µM | [16] 0.743 µM | [8] 3.72 µM
inactive: [1] | [2] | [3] | [7]

c1ccc(-c2oc3ncnc(NC[C@@H]4CCCO4)c3c2-c2ccccc2)cc1
inactive: [6]
active: [1] 2.64 µM | [15] 18.7 µM | [4] 27.3 µM | [5] 29.6 µM | [7] 18.7 µM | [8] 18.7 µM

CCC[C@H](N[C@@H](C)C(=O)N1[C@@H]2CCCC[C@H]2C[C@H]1C(=O)O)C(=O)OCC
not listed: [2] | [3] | [4] | [5] | [19]
inactive: all other assays above

CCNC(=O)Nc1ccc(Oc2ncnc(N)c2C=NOC)cc1Cl
inactive: [1] | [3] | [4] | [5] | [16] | [6] | [7] | [8]

CC(C)C[C@@H](C(=O)N[C@H](C(=O)OC1CCCC1)c1ccccc1)[C@H](O)C(=O)NO
inactive: [11] | [18]
active: [1] 18.7 µM | [15] 16.6 µM | [4] 21.7 µM | [9] 20.8 µM | [10] 20.8 µM | [17] 18.5 µM | [20] 23.3 µM
